Among the data in PubChem BioAssay (EPA / NIEHS) are AC50 and outcome values, retold here.

SMILES strings stand for the structures. Active and inactive are the calls of the source. Rule for the calls: active = hit-call score of the fitted dose curve at least 0.9, where 1 is the maximum; inactive = score below 0.9.

Holding throughout (conditions): mRNA level, 48 h; actives raise or lower the signal
Read-out in test [1]: Cytochrome P450 (CYP2B6), CYP2B6 (gene 1555)
Briefly: LTEA_HepaRG_CYP2B6: Life Technologies and Expression Analysis (LTEA) Assay for Cytochrome P450 (CYP2B6) using HepaRG (AID 2283481). The essentials:
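Using 48 h treatment of HepaRG cells in serum-free induction medium, concentrations spanned half-log steps from 100 uM in 0.5% DMSO vehicle. CYP2B6 mRNA induction or loss is scored by qRT-PCR against DMSO.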

Read-out in test [2]: Cytochrome P450 2C19 (Homo sapiens) (UniProt P33261)
Briefly: LTEA_HepaRG_CYP2C19: Life Technologies and Expression Analysis (LTEA) Assay for CYP2C19 using HepaRG (AID 2283482). The essentials: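 Human HepaRG liver cells received test chemicals for 48 h (highest 100 uM, half-log dilutions in 0.5% DMSO). CYP2C19 mRNA induction or loss is read by multiplexed qRT-PCR and fitted in both directions versus vehicle.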

Read-out in the next test: CYP2C8 (gene 1558)
The test is described as follows: LTEA_HepaRG_CYP2C8: Life Technologies and Expression Analysis (LTEA) Assay for CYP2C8 using HepaRG (AID 2283483). The essentials:
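CYP2C8 expression measured by TaqMan qRT-PCR and normalized to three housekeeping genes. HepaRG cultures were treated for 48 h with an eight-point half-log series topping at 100 uM, vehicle 0.5% DMSO, duplicates; fitted both directions against DMSO.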

Read-out in another test: CYP2C9 (gene 1559)
Briefly: LTEA_HepaRG_CYP2C9: Life Technologies and Expression Analysis (LTEA) Assay for CYP2C9 using HepaRG (AID 2283484). The essentials: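 CYP2C9 transcript level, quantified by TaqMan qRT-PCR against three housekeeping genes, was fitted bidirectionally relative to 0.5% DMSO. HepaRG cultures were treated 48 h, in duplicate, at eight half-log concentrations topping at 100 uM.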

Read-out in another test: CYP2E1 (gene 1571)
The test is described as follows: LTEA_HepaRG_CYP2E1: Life Technologies and Expression Analysis (LTEA) Assay for CYP2E1 using HepaRG (AID 2283485). The essentials: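 Assay uses 48 h exposure of HepaRG hepatic cells, eight concentrations to 100 uM. Expression of CYP2E1 is quantified by TaqMan qRT-PCR with ACTB, GAPDH and POLR2A normalization; curves fitted in both directions relative to vehicle.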

Read-out in another test: CYP4A11 (gene 1579)
The test is described as follows: LTEA_HepaRG_CYP4A11: Life Technologies and Expression Analysis (LTEA) Assay for CYP4A11 using HepaRG (AID 2283486). The essentials: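 Readout is CYP4A11 mRNA induction or suppression (qRT-PCR, ACTB/GAPDH/POLR2A normalization) in human HepaRG cells after 48 h chemical treatment, concentrations to 100 uM in 0.5% DMSO, fitted bidirectionally against vehicle.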

Read-out in test [3]: Cytochrome P450 3A4 (Homo sapiens) (UniProt P08684)
Briefly: LTEA_HepaRG_CYP3A4: Life Technologies and Expression Analysis (LTEA) Assay for CYP3A4 using HepaRG (AID 2283487). The essentials: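 Differentiated HepaRG cells in serum-free induction medium exposed in duplicate for 48 h to 8 half-log concentrations up to 100 uM in 0.5% DMSO. CYP3A4 mRNA measured by qRT-PCR normalized to ACTB, GAPDH and POLR2A; bidirectional fit versus DMSO.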

Read-out in test [4]: DNA damage-inducible transcript 3 (DDIT3), DDIT3 (gene 1649)
Briefly: LTEA_HepaRG_DDIT3: Life Technologies and Expression Analysis (LTEA) Assay for DNA damage-inducible transcript 3 (DDIT3) using HepaRG (AID 2283488). The essentials: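 Eight-point concentration-response (100 uM highest, half-log dilutions) in HepaRG, 48 h, duplicate wells. Endpoint: qRT-PCR mRNA, normalized (ACTB, GAPDH, POLR2A), bidirectional fitting with DMSO as baseline.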

Read-out in test [5]: Pro-epidermal growth factor (Homo sapiens) (UniProt P01133)
The test is described as follows: LTEA_HepaRG_EGF: Life Technologies and Expression Analysis (LTEA) Assay for Epidermal growth factor (EGF) using HepaRG (AID 2283489). The essentials:
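EGF expression changes in human HepaRG cells are scored by bidirectional fitting relative to 0.5% DMSO controls. Chemicals are tested at eight half-log concentrations up to 100 uM for 48 h in serum-free induction medium.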

Read-out in test [6]: Early growth response protein 1 (EGR1) transcription factor, EGR1 (gene 1958)
The test is described as follows: LTEA_HepaRG_EGR1: Life Technologies and Expression Analysis (LTEA) Assay for Early growth response protein 1 (EGR1) transcription factor using HepaRG (AID 2283490). The essentials:
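EGR1 transcript levels quantified by qRT-PCR (Fluidigm arrays) against three housekeeping genes after 48 h chemical exposure of HepaRG cells. Eight-point half-log series topping at 100 uM, 0.5% DMSO vehicle, analyzed for gain or loss.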

Read-out in test [7]: Cytochrome P450 3A7 (Homo sapiens) (UniProt P24462)
The test is described as follows: LTEA_HepaRG_CYP3A7: Life Technologies and Expression Analysis (LTEA) Assay for CYP3A7 using HepaRG (AID 2283492). The essentials: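 Cells were thawed, plated, cultured 48 h, then treated for a further 48 h with chemicals (eight-point half-log series from 100 uM, 0.5% DMSO). RNA was isolated and CYP3A7 expression quantified by qRT-PCR normalised to ACTB, GAPDH and POLR2A.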

Read-out in a further test: CYP3A5 (gene 1577)
Briefly: LTEA_HepaRG_CYP3A5: Life Technologies and Expression Analysis (LTEA) Assay for CYP3A5 using HepaRG (AID 2283493). The essentials:
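Readout was CYP3A5 mRNA by qRT-PCR. HepaRG cultures were exposed for 48 h in serum-free induction medium to chemicals at up to 100 uM, and responses were fitted in both directions relative to DMSO vehicle.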

Read-out in test [8]: Fatty Acid-Binding Protein 1 (FABP1), FABP1 (gene 2168)
The test is described as follows: LTEA_HepaRG_FABP1: Life Technologies and Expression Analysis (LTEA) Assay for Fatty Acid-Binding Protein 1 (FABP1) using HepaRG (AID 2283494). The essentials: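 FABP1 expression by TaqMan qRT-PCR, normalised to three housekeeping genes, in HepaRG cells after 48 h chemical treatment. Eight-point half-log series topping at 100 uM in 0.5% DMSO, duplicates; gain or loss fitted relative to vehicle.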

Read-out in test [9]: Cytochrome P450 4A22 (Homo sapiens) (UniProt Q5TCH4)
Briefly: LTEA_HepaRG_CYP4A22: Life Technologies and Expression Analysis (LTEA) Assay for Cytochrome P450 4A22 (CYP4A22) using HepaRG (AID 2283495). The essentials:
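Cryopreserved HepaRG cells, plated and cultured 48 h, then switched to serum-free induction medium and treated 48 h (duplicates, up to 100 uM, half-log steps, 0.5% DMSO). Expression change of CYP4A22 was fitted bidirectionally against vehicle.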

Read-out in test [10]: Cytochrome P450 7A1 (Homo sapiens) (UniProt P22680)
The test is described as follows: LTEA_HepaRG_CYP7A1: Life Technologies and Expression Analysis (LTEA) Assay for Cytochrome P450 7A1 (CYP7A1) using HepaRG (AID 2283496). The essentials: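 Using 0.5% DMSO as vehicle and baseline, chemicals were tested in duplicate over an 8-point range from 100 uM on HepaRG cells for 48 h; qRT-PCR signals were normalised to ACTB, GAPDH and POLR2A.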

Read-out in test [11]: Glutathione S-Transferase (GSTA2), GSTA2 (gene 2939)
The test is described as follows: LTEA_HepaRG_GSTA2: Life Technologies and Expression Analysis (LTEA) Assay for Glutathione S-Transferase (GSTA2) using HepaRG (AID 2283497). The essentials:
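GSTA2 transcript levels came from Fluidigm TaqMan qRT-PCR normalized to three housekeeping genes, fitted in both directions against DMSO. HepaRG cultures received chemicals for 48 h in serum-free induction medium (0.5% DMSO), 8 half-log concentrations up to 100 uM, duplicate.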

Read-out in test [12]: Glutamate-cysteine ligase catalytic (GCLC), GCLC (gene 2729)
Briefly: LTEA_HepaRG_GCLC: Life Technologies and Expression Analysis (LTEA) Assay for Glutamate-cysteine ligase catalytic (GCLC) using HepaRG (AID 2283498). The essentials:
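Expression by TaqMan qRT-PCR, normalized to three housekeeping genes (ACTB, GAPDH, POLR2A), with up- or down-regulation fitted against DMSO. HepaRG cells dosed in duplicate for 48 h with 8 half-log concentrations up to 100 uM, vehicle 0.5% DMSO.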

Read-out in test [13]: growth arrest and DNA damage 45 (GADD45G), GADD45G (gene 10912)
Briefly: LTEA_HepaRG_GADD45G: Life Technologies and Expression Analysis (LTEA) Assay for growth arrest and DNA damage 45 (GADD45G) using HepaRG (AID 2283499). The essentials:
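Human hepatic HepaRG line treated 48 h with chemicals (eight concentrations, half-log steps from 100 uM); transcript induction or repression of GADD45G scored by qRT-PCR versus DMSO vehicle.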

Read-out in test [14]: Glutamate-cysteine ligase regulatory (GCLM), GCLM (gene 2730)
Briefly: LTEA_HepaRG_GCLM: Life Technologies and Expression Analysis (LTEA) Assay for Glutamate-cysteine ligase regulatory (GCLM) using HepaRG (AID 2283500). The essentials: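 In this multiplexed HepaRG gene-expression assay, GCLM mRNA change after 48 h treatment (8 concentrations, max 100 uM) was scored against DMSO by bidirectional curve fitting.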

As a reminder, the AC50 is the concentration at which the activity in the assay is half-maximal.

Cytochrome P450 3A7 (Homo sapiens), sequence (P24462 whole entry, looked up): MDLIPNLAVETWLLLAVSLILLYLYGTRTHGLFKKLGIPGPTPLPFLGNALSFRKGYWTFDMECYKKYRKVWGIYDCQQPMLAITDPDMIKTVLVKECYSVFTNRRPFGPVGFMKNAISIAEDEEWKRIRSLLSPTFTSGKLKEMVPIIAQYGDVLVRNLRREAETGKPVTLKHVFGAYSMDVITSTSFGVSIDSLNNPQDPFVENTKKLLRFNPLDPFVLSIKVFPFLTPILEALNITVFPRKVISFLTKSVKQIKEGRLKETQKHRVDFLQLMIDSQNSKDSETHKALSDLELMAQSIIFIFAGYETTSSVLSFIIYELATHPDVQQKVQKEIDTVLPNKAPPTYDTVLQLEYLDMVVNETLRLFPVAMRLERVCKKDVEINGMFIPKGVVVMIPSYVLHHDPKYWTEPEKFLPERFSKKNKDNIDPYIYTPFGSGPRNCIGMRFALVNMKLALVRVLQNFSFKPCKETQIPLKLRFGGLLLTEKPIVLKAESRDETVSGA
Cytochrome P450 2C19 (Homo sapiens), sequence (P33261 whole entry, looked up): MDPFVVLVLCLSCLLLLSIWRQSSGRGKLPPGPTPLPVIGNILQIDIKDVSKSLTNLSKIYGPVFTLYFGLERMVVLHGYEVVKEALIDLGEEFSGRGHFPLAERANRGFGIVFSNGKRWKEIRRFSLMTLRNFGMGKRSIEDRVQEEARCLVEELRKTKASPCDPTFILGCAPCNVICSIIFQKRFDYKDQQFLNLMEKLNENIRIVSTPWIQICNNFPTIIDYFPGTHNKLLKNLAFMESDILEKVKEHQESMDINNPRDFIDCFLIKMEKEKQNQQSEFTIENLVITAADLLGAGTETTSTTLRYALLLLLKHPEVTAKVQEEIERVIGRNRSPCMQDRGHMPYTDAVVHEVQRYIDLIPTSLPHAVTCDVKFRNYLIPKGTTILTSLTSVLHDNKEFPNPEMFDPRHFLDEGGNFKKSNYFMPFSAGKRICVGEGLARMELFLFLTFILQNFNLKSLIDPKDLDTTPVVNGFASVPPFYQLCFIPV
Cytochrome P450 3A4 (Homo sapiens), sequence (P08684 whole entry, looked up): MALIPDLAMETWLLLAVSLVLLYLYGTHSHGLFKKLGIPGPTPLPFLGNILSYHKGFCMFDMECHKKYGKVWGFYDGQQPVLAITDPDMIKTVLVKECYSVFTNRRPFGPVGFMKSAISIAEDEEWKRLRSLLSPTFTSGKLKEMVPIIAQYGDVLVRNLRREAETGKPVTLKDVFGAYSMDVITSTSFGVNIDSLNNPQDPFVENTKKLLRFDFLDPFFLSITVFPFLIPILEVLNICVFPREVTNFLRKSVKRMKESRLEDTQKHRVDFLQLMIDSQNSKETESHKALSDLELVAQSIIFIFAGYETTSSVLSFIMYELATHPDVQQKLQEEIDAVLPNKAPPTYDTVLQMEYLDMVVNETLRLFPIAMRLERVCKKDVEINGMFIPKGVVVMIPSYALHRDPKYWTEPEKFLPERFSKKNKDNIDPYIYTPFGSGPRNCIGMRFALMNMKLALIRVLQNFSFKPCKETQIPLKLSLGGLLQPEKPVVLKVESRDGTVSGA

For the molecule `Cc1ccc(N)cc1`, the AC50 in test [1] was 16.5 µM (active). Also, the call (in test [2]; in the test with CYP2C8 (gene 1558); in the test with CYP2C9 (gene 1559); with CYP2E1 (gene 1571); with CYP4A11 (gene 1579); in [3]) was inactive. In addition, the result (in [4]; in test [5]; in test [6]; in test [7]; in the test with CYP3A5 (gene 1577); in test [8]) was inactive. Moreover, the outcome in test [9], in [10], in test [11], in test [12], in test [13] and in test [14] was inactive.
With `CC(C)(C)OOC(=O)c1ccccc1`, the result (in [1]; in [2]; in the test with CYP2C8 (gene 1558); in the test with CYP2C9 (gene 1559); with CYP2E1 (gene 1571); in the test with CYP4A11 (gene 1579)) was inactive. The outcome (in [3]; in test [4]; in test [5]; in test [6]; in test [7]; with CYP3A5 (gene 1577)) was inactive. The outcome in test [8], in test [9], in test [10], in test [11], in test [12] and in test [13] was inactive. In test [14], the molecule was called inactive.
With `c1ccc(NNc2ccccc2)cc1`, the AC50 in [1] is 5.26 µM (active). The result (in test [2]; with CYP2C8 (gene 1558); with CYP2C9 (gene 1559); in the test with CYP2E1 (gene 1571); with CYP4A11 (gene 1579); in test [3]) was inactive. Also, the molecule was called inactive (in [4]; in test [5]; in test [6]; in test [7]; in the test with CYP3A5 (gene 1577); in test [8]). The molecule was called inactive in test [9], in [10], in [11], in test [12], in test [13] and in test [14].
